This is part of a sample that, as a whole, favours compounds with a hit. Of some 83,000 tested, about 20% had one in any assay.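 Cell lines were cultured in 96-well plates, exposed to a single compound concentration, and assessed for percent growth 48 hours later.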 Values without a mark were called inactive. Calls of active or inactive are those of the source. Rule for the calls: active = growth percent below 10; inactive = the rest.
Legend:
Assay in all cases: NCI-60 one-dose screen, 48 h (100 = growth as untreated, 0 = no growth, -100 = all killed)
Details in all cases: 10 µM
K-562 leukemia = test system: K-562 leukemia
MALME-3M melanoma = test system: MALME-3M melanoma
MDA-MB-231 breast = test system: MDA-MB-231 breast
RXF 393 renal = test system: RXF 393 renal
SF-268 CNS = test system: SF-268 CNS
SF-295 CNS = test system: SF-295 CNS
SF-539 CNS = test system: SF-539 CNS
UACC-257 melanoma = test system: UACC-257 melanoma
M14 melanoma = test system: M14 melanoma
HCT-15 colon = test system: HCT-15 colon
HT29 colon = test system: HT29 colon
SNB-75 CNS = test system: SNB-75 CNS
SNB-19 CNS = test system: SNB-19 CNS
U251 CNS = test system: U251 CNS
PC-3 prostate = test system: PC-3 prostate
SK-MEL-5 melanoma = test system: SK-MEL-5 melanoma
UACC-62 melanoma = test system: UACC-62 melanoma
LOX IMVI melanoma = test system: LOX IMVI melanoma
SK-MEL-2 melanoma = test system: SK-MEL-2 melanoma
SK-MEL-28 melanoma = test system: SK-MEL-28 melanoma

SMILES	growth (K-562 leukemia)	growth (MALME-3M melanoma)	growth (MDA-MB-231 breast)	growth (RXF 393 renal)	growth (SF-268 CNS)	growth (SF-295 CNS)	growth (SF-539 CNS)	growth (UACC-257 melanoma)	growth (M14 melanoma)	growth (HCT-15 colon)	growth (HT29 colon)	growth (SNB-75 CNS)	growth (SNB-19 CNS)	growth (U251 CNS)	growth (PC-3 prostate)	growth (SK-MEL-5 melanoma)	growth (UACC-62 melanoma)	growth (LOX IMVI melanoma)	growth (SK-MEL-2 melanoma)	growth (SK-MEL-28 melanoma)
C=C(NC(=O)C(=C)NC(=O)c1csc(C2=NC3c4csc(n4)C4NC(=O)c5csc(n5)C(C(C)(O)C(C)O)NC(=O)C5CSC(=N5)/C(=C/C)NC(=O)C(C(C)O)NC(=O)c5csc(n5)C3(CC2)NC(=O)C(C)NC(=O)C(=C)NC(=O)C(=C)NC(=O)C(C(C)C)NC2C=Cc3c(C(C)O)cc(nc3C2O)C(=O)OC4C)n1)C(N)=O (configuration not stated)	-11.3% (active)	-64.6% (active)	29.7%	16.9%	21.5%	26.6%	-22.5% (active)	24.2%	-29.5% (active)	-23.7% (active)	-2.13% (active)	-10.9% (active)	16.8%	-46% (active)	9.64% (active)	-56.2% (active)	5.94% (active)	-52.7% (active)	-17.7% (active)	
Cc1cccc2c(NCCN(C)C)c3cccc(C(=O)NCCN(C)C)c3nc12	-24.5% (active)	7.06% (active)	5.41% (active)	8.33% (active)	11.3%	7.5% (active)	11.6%	-20.6% (active)	11.7%	-46.5% (active)	-43.7% (active)	-24.7% (active)	14.5%	-43% (active)	-31% (active)	3.71% (active)	20.8%	-61.9% (active)	-6.23% (active)	
O=C(Nc1ccc(OS(=O)(=O)c2ccccc2)cc1)C12CC3CC(CC(C3)C1)C2	13%	55.8%	19.9%	26.8%	78.6%	45.6%	19.7%	37.8%	47.2%	29.9%	-19.9% (active)	56.4%	71.8%		23.6%	32%	57%	40%		75%
Fc1cc(C(F)(F)F)ccc1-c1cncnc1NC1CCCCCC1	91.3%	118%	91%	88.5%	115%	94.5%	94.8%	93.9%	105%	95.6%	110%	80.3%	94.2%	79.9%	87.1%	92.2%		98.3%	98.8%	111%
Nc1ncn(C2OC(CO)C(O)C2O)c(=O)n1 (configuration not stated)	-24% (active)	15.1%	0.46% (active)	10.6%	23.9%	15.4%	-24.4% (active)	14.8%	1.16% (active)	-15.3% (active)	6.45% (active)	-32.7% (active)	17.2%	5.19% (active)	-30.7% (active)	25.5%	-8.83% (active)	-33.7% (active)	-21.2% (active)	
CNc1ncc(-c2ccc(C(F)(F)F)cc2)c(NC2CCCCCC2)n1	76.2%	61.3%	92.8%	80.6%	99.7%	79.4%	93.5%	73.2%	93.9%	81.5%	56.8%	90.9%	85.2%	58.9%	61.8%	74.8%		85.8%		88%
O=C1C(c2ccccc2)C2C=CC(C2)N1O (configuration not stated)	96.9%	109%	102%	104%	107%	122%	113%	105%	111%	106%	97.9%	107%	106%	109%	98.2%	106%		99.6%		118%
C/C(=N\Nc1nc2ccccc2s1)c1ccncn1	0.401% (active)	43.2%	31.3%	9.64% (active)	45.5%	39.3%	40.8%	55.6%	34.9%	18.6%	25.1%	61.8%	51.1%	33.6%	27.3%	31.4%	41.7%	31.5%	63%	
Cc1nc2ccc(CN(C)c3ccc(C(=O)N[C@@H](CCC(=O)O)C(=O)O)s3)cc2c(=O)[nH]1	30.6%	60.7%	89.4%	31.8%	26.4%	22.9%	6.05% (active)	46.7%	21.8%	74.5%	55.1%	43.4%	42.8%	56.3%	56.5%	28.7%	40.1%	26.8%	105%	
COC(=O)[C@@H]1[C@H](O)[C@H](C)[C@H](O)[C@@](C)(O)/C=C\C=C(C)C(=O)Nc2c(C)c(OC(C)=O)c3c(c2O)C(=O)C(C)=C2OCOC(=C23)C(C)=C[C@@](C)(O)[C@H](O)[C@@H](C)[C@H]1OC(C)=O	89%	101%	98.8%	104%	113%	98%	100%	107%	122%	74.7%	111%	81.9%	112%	104%	22%	98%		104%	117%	
CC(C)=NNc1ncnc2c1ncn2C1OC(CO)C(O)C1O (configuration not stated)	14.8%	-15.8% (active)	19.3%	23.1%	40.9%	8.82% (active)	35.3%	73.9%	35.8%	12.6%	18.1%	32.1%	42.5%	29.1%	17.7%	20.5%		7.06% (active)	41.4%	54.7%
CNc1ccc(CSc2ccc(C)cc2)cc1	119%	94.4%	33.4%	64.2%	69.6%	103%	56.3%	93%	84.7%	89.2%	100%	60.7%	93.3%		60%	67.7%	86.2%	92.1%	96.8%	93.8%
c1ccc([C@H]2CN3CCSC3=N2)cc1	91.8%	92.3%	101%	101%	111%	91.3%	87.8%	104%	85.8%	108%	101%	-20.8% (active)	110%	107%	98.9%	103%	99%	102%	105%	
C=C(Cl)[C@@](Cl)(CBr)CC[C@@H](Br)C(C)(C)Cl	8.41% (active)	102%	-78.2% (active)	-5.37% (active)	1.89% (active)	-48.4% (active)	-81.9% (active)	-66.7% (active)	89.1%	-63.8% (active)	-88.2% (active)	-96.8% (active)	-74.9% (active)	-97.9% (active)	-92.7% (active)	87.9%	-25.9% (active)	94.5%	-30.8% (active)	
COc1ccc([N+](=O)[O-])c(C(=O)O)c1	88.6%	105%	121%	98.3%	102%	88.7%	98.7%	110%	100%	98.5%	102%	100%	103%	101%	99.8%	98.5%		98.5%		106%
FC(F)(F)c1ccc(-c2cnc(-n3cc(COCCN4CCCCC4)nn3)nc2NC2CCCCCC2)cc1	-48.4% (active)	-86.3% (active)	11.1%	-3.46% (active)	33.2%	-56.8% (active)	-66.8% (active)	-89.7% (active)	-87.6% (active)	3.73% (active)	-73.1% (active)	11.5%	84.2%	-74.5% (active)	7.37% (active)	-91% (active)		-55.8% (active)		-90.5% (active)
CCOC(=O)C(=Cc1ccc(Br)cc1)C(=O)OCC	0.625% (active)	-49.5% (active)	4.72% (active)	-75% (active)	-6.93% (active)	38.3%	8.53% (active)	-37.8% (active)	-22% (active)	-42.1% (active)	-64% (active)	12.7%	63.1%	-46% (active)	-30.4% (active)	-47.9% (active)		-85.7% (active)	-61.5% (active)	-74.5% (active)
